JMJD2A Tudor inh – JMJD2A Tudor domain (human) inhibition; AlphaScreen JMJD2A-Tudor / H3K4me3 peptide binding; Potency, µM (highest dose often 114 µM), inactives show at the highest dose activity change, negative = inhibition, hits mostly inhibitors; AID 504339; O75164; actives 4.4% (n = 390,000); further: potency means the concentration at half of the fitted maximal effect; on the % scale 0 is the no-effect control and ±100 the full control effect; nearly all actives have a fitted effect of over 50% in size
Target sequence (O75164 whole entry, looked up, the tested form may be a part): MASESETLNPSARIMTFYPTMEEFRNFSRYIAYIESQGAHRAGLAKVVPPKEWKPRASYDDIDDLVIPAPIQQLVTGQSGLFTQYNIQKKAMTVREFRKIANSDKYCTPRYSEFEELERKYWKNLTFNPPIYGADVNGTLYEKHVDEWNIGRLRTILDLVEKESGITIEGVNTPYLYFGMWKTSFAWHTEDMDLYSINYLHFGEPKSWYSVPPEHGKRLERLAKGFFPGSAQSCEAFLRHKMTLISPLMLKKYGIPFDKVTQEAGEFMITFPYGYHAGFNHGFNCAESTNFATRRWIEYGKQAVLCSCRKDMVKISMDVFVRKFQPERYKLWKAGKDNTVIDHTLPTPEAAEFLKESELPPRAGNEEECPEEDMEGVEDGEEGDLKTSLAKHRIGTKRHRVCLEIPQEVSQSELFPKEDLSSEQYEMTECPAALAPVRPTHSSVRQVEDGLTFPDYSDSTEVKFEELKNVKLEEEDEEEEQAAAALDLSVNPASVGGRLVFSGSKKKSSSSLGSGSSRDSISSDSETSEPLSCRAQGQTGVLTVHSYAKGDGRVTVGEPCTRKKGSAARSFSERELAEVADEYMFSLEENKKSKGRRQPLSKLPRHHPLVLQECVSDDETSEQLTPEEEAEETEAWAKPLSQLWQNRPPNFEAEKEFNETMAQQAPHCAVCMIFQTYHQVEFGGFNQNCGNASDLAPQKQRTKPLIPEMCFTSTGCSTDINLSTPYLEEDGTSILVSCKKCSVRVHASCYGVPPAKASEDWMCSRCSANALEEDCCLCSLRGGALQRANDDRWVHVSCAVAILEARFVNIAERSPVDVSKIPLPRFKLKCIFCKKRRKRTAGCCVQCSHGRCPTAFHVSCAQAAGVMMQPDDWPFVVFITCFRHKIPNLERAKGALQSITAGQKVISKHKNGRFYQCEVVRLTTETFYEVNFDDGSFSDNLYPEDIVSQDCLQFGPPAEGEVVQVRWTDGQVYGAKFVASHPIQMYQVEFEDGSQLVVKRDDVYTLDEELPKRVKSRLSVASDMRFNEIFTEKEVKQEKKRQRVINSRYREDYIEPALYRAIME
G9a block – blocks human histone lysine methyltransferase G9a; Potency, µM (highest dose often 102 µM), inactives show at the highest dose activity, negative = inhibition, actives largely listed as inhibitors; Q96KQ7; actives 8.8% (n = 350,000); G9a H3K9 monomethylation, AlphaScreen, 2 h; AID 504332; further: potency means the concentration at half of the fitted maximal effect; on the % scale 0 is the no-effect control and ±100 the full control effect; nearly all actives have a fitted effect of over 75% in size
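Using a bead-based AlphaScreen, monomethylated H3K9 product from 2 h room-temperature reactions (G9a 20 nM, peptide 500 nM, SAM 20 uM) was detected with 0.5 ug/mL rabbit anti-H3K9me1 antibody.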
Sfp PPTase inh – Sfp phosphopantetheinyl transferase inhibition; actives 3.5% (n = 310,000); Biochemical Sfp PPTase activity, qHTS; Potency, µM, inactives show largest response in the series, negative = inhibition, usual class: inhibitors;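 further: the enzyme is Sfp with the accession as filed and its product quenches rhodamine fluorescence; potency means the concentration at half of the fitted maximal effect; 0% = enzyme reaction without inhibitor and -100% = no enzyme wells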
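Compounds were incubated with enzyme (final 15 nM) for 15 min at room temperature before substrate addition started the reaction. Fluorescence at 525 nm excitation, 598 nm emission was recorded immediately and after 30 minutes.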
BAZ2B block – blocks human BAZ2B; AlphaScreen BAZ2B-H3K14Ac peptide displacement; Potency, µM (highest dose often 114 µM), inactives show at the top dose activity change, negative = inhibition, hits mostly inhibitors; AID 504333; actives 4.4% (n = 360,000); further: potency means the concentration at half of the fitted maximal effect; on the % scale 0 is the no-effect control and ±100 the full control effect; nearly all actives have a fitted effect of over 60% in size
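AlphaScreen displacement of biotin-H3(5-23)K14Ac peptide (50 nM final) from BAZ2B (50 nM final) in PBS pH 7.4, 0.01% Tween-20; complex preformed 30 min RT, then compounds (top 110 uM) 30 min RT, beads 20 min dark.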
PLK1 PBD block – PLK1 (human) polo-box domain binding inhibition; P53350; Plk1 PBD binding of FITC phosphopeptide, fluorescence polarization; Potency, µM, inactives show max response, negative = inhibition, usual class: inhibitors; actives 2.8% (n = 360,000); AID 720504; further: potency means the concentration at half of the fitted maximal effect; series mostly up to about 57 µM; on the % scale 0 is the no-effect control and ±100 the full control effect; nearly all actives have a fitted effect of over 65% in size
HP1b binding inh – inhibitors of HP1-beta chromodomain binding to methylated histone tails. AID 540317. AlphaScreen HP1-beta / biotin-H3K9me3 peptide binding. actives 0.56% (n = 390,000). Potency, µM (doses to about 114 µM), inactives show at the top dose activity change, negative = inhibition, actives largely listed as inhibitors; further: potency means the concentration at half of the fitted maximal effect; nearly all actives have a fitted effect of over 70% in size
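AlphaScreen: HP1-beta (50 nM) preformed 30 min with biotin-H3(1-18)K9me3 peptide (50 nM) in PBS pH 7.4, 0.01% Tween-20. Compound added for 30 min at RT, then streptavidin donor/nickel chelate acceptor beads (10 ug/mL) for 30 min.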
12-hLO 8HQ R1 – confirmation of human 12-lipoxygenase inhibitors, 8HQ series round 1 | AID 2163 | Potency, µM, usual class: inhibitors | shares compounds with BAZ2B block | purified 12-hLO, cuvette UV 234 nm product formation | actives 60% (n = 35);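 active means compounds that slowed 12-hLO product formation enough to yield a measured IC50 potency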
KDM4E inh – inhibitors of human JMJD2E demethylase, 8HQ series round 1. AID 493212. shares compounds with BAZ2B block. actives 89% (n = 130). JMJD2E demethylase, FDH-coupled NADH fluorescence (FDH is formaldehyde dehydrogenase). Potency, µM (titrated, usually from 57 µM), inactives show at the top dose activity, negative = inhibition, actives largely listed as inhibitors
ME-1 prolif – ME-1 cell growth inhibition | shares compounds with BAZ2B block | AID 504370 | actives 20% (n = 140) | Potency, µM (titrated, usually from 56.1 µM), without a hit: at the highest dose activity change, negative = inhibition, most hits filed as inhibitors | ME-1 cell proliferation, ATP luminescence, 48 h
The depositor's hits bear a star; i = inactive; ? = inconclusive; · = no result shown; ! = repeats disagree; [ ] = dose if it differs, or a comment. Only some compounds are listed: those with a hit (about 12% of all), similar ones and a draw of the others. Unless noted, the call rests on the fitted dose curve; in most records, active means well fitted curve in the direction sought with a large enough effect; inconclusive means small, poorly fitted or top-dose-only effect, or another doubt; inactive means no such curve, though single readings can be large; an effect the other way counts as inactive or inconclusive.

SMILES	JMJD2A Tudor inh	G9a block	Sfp PPTase inh	BAZ2B block	PLK1 PBD block	HP1b binding inh	ME-1 prolif	others
Nc1ccc(N2CCN(c3ncc(C(F)(F)F)cc3Cl)CC2)c(C(F)(F)F)c1	-35%	?	·	?	·	-7%	·
COC(=O)c1ccc(OC)c(CN2C(=O)N(c3ccc(C(C)=O)cc3)S(=O)(=O)c3ccccc32)c1	-19%	-3%[59 µM]	·	0%	·	27%	·
Cc1cccc(CSc2nc3c(sc4ccccc43)c(=O)n2CCC(=O)NC(C)C)c1	-7%	-7%[59 µM]	·	18%	·	65%	·
NC[C@@H](O)c1ccc(O)c(O)c1	89µM*	?	?	·	·	·	-2%
CCSc1ncc(Cl)c(C(=O)N(Cc2ccc(C(C)(C)C)cc2)C2CCS(=O)(=O)C2)n1 (stereo unspecified)	-25%	-11%[59 µM]	·	-12%	·	26%	·
O=c1c(-c2cc(O)c(O)c(O)c2)coc2cc(O)c(O)c(O)c12	·	-147%[2.33 µM]	-92%	·	·	·	16%
O=C(NCc1ccco1)c1ccc(Cn2c(=O)c3sccc3n(Cc3cccc(F)c3)c2=O)cc1	-19%	9%	?	28%	-2%	33%	·
Nc1cccc(N)c1	·	·	·	·	·	·	-2%
S=C(NCc1ccco1)N1CCOCC1	-4%	-27%	4%	-18%	-9%	17%	-10%[25.6 µM]
O=C1OCC2OC(O)C(O)C(O)C2OC(=O)c2cc(O)c(O)c(O)c2-c2c(O)c(O)c3oc(=O)c4c(c(O)c(O)c5oc(=O)c2c3c54)-c2c1cc(O)c(O)c2O (stereo unspecified)	·	?	3.5µM*	0.71µM*	·	·	?
CCS(=O)(=O)c1nc2ccccc2n1CC(=O)Nc1ccccc1C(=O)OC	-12%	-2%[59 µM]	·	-7%	·	20%	·
CC(C)NNC(=O)c1ccncc1	-15%	11µM*!	21%	0%	-6%	41%	8%
O=C(O)C1=CC(=C(c2ccc(O)c(C(=O)O)c2)c2ccc(O)c(C(=O)O)c2)C=CC1=O	·	1.1µM*	-2%	1.1µM*	·	·	-13%
CCCC(=O)c1cc(O)c(O)cc1O	·	·	·	·	·	·	-1%
COc1ccc(CCN2CC(C(=O)N3CCSCC3)CCC2=O)cc1 (stereo unspecified)	-13%	·	4%	1%	-1%	23%	·
CC(=O)NC(c1ccco1)c1cc(Cl)c2ccc(N(C)C)nc2c1O (stereo unspecified)	·	?	·	50µM*	·	·	·	12-hLO 8HQ R1=i;KDM4E inh=20µM*
NC(=O)N(CCC(=O)O)c1ccccc1	9%[57.1 µM]	?	9%	50µM*	-7%	16%	-12%[25.6 µM]
COc1ccc(CCNC(=O)C(=O)NCC2OCCN2S(=O)(=O)c2ccccc2)cc1 (stereo unspecified)	-10%	48%	20%	1%	1%	38%	·
CC(C)CCNC(=O)Cn1c(SCc2cccc(F)c2)nc2ccncc21	7%[57.1 µM]	·	·	·	·	17%[57 µM]	·
c1ccc(-c2nnc(-c3ccccn3)nc2NC2CCCCC2)cc1	3.2µM*	-4%	1%	1.8µM*	0%	19%	7.1µM*
C=C1c2cccc(O)c2C(O)=C2C(=O)[C@]3(O)C(O)=C(C(N)=O)C(=O)[C@@H](N(C)C)[C@@H]3[C@@H](O)[C@H]12	7.1µM*	-160%[59 µM]	35µM*	3.5µM*	?	-8%	-24%
N#Cc1cnc(Nc2nc3ccccc3o2)nc1-c1ccccc1	-23%	2%[12.7 µM]	11%	-3%	-20%	34%	·
